# The list is not random: actives were taken first. Their share in the collection is about 1.1%.
# Six1-Eya2 blk – inhibitors of human Six1/Eya2 interaction | AlphaScreen GST-Six1/His-Eya2 binding, biochemical; active compounds read low | activity change, % (no concentration beside the values) | 0.56% of 360,000 active; note: % is set by controls: 0 for no effect and ±100 for the full control effect
#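 Compounds are tested against tagged Six1 and Eya2 proteins bridged by glutathione donor and nickel acceptor beads; after a one-hour incubation at 37 °C without light, AlphaScreen emission is recorded.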
# CtBP-E1A blk – inhibitors of CtBP/E1A interaction; AlphaScreen GST-E1A/His-CtBP binding, 1536-well; active compounds read low; activity change, % (concentration not given with the values); 0.49% of 340,000 active; AID 651724; note: % is set by controls: 0 for no effect and ±100 for the full control effect
#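 Steps: dispense buffer (Tris pH 8.0, NaCl 300 mM, TCEP 1 mM, BSA, Tween 20); add 5X protein mix (GST-E1A, His-CtBP, 125 nM each); pin 23 nL compound; 2 h at 37 °C, dark; add 5X beads (50 ug/mL); 1 h; read.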
# MBNL1-CUG inh – inhibitors of human MBNL1 binding to CUG repeat RNA; Q9NR56; TR-FRET MBNL1-His/biotin-(CUG)12 binding, 665/545 ratio; Potency, µM (highest dose often 57.5 µM), inactives show at the highest dose activity change, negative = inhibition, usual class: inhibitors; 0.036% of 280,000 active; AID 2675; active = well fitted inhibition curve with a large enough effect in the signal ratio, with a control signal flat, not every such curve was filed as active; inconclusive = small, poorly fitted or top-dose-only effect, or effect the other way, or a change in a side signal; inactive = no such curve, though single readings can be large or run the other way; the % refers to the signal ratio; note: potency is the fitted concentration of half-maximal effect; % is set by controls: 0 for no effect and ±100 for the full control effect
#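 His-tagged MBNL1 binding to biotinylated (CUG)12 RNA was measured by TR-FRET using terbium anti-His antibody (0.055 ng/ul final) and streptavidin-XL665 (5 nM final). Compounds were titrated 92 nM to 58 uM; 60 min at room temperature.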
# Mito fusion yeast – mitochondrial division inhibition or fusion activation; S. cerevisiae fusion-defective mutant growth rescue, CellTiterGlo 48 h; Potency, µM (doses to about 46.1 µM), for the others: at the highest dose growth rescue (activation), usual class: activators; 0.23% of 320,000 active; AID 485298; active = well fitted activation curve with a large enough effect; inconclusive = small, poorly fitted or top-dose-only effect; inactive = no such curve, though single readings can be large or run the other way; note: potency is the fitted concentration of half-maximal effect; % of control where 0% means no effect; nearly all actives have a fitted effect of over 45% in size
#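 Yeast fusion mutant, YPEG (non-fermentable carbon), compound, 48 h at 37C non-permissive; CellTiterGlo added, 10 min RT, luminescence read. Rescued growth = division inhibition.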
# uPA generation – blocks generation of uPA at the cell surface; Potency, µM (titrated, usually from 38.3 µM), for inactives: top-dose activity change, negative = inhibition, hits mostly inhibitors; 0.31% of 330,000 active; cell surface uPA generation assay, qHTS; active = well fitted inhibition curve with a large enough effect; inconclusive = small, poorly fitted or top-dose-only effect; inactive = no such curve, though single readings can be large or run the other way; tested in mouse RAW 264.7 cells; note: potency is the fitted concentration of half-maximal effect; % is set by controls: 0 for no effect and ±100 for the full control effect; nearly all actives have a fitted effect of over 55% in size
# * hit, by the source's call; ? = inconclusive; / = not tested or not shown; ! = a repeat was not active. Cut-off read from the data, not from the text of the source, unless noted: active = activity change below about -65%; inconclusive = mostly about -30% to -63%; inactive = weaker than that.
SMILES,Six1-Eya2 blk,CtBP-E1A blk,MBNL1-CUG inh,Mito fusion yeast,uPA generation
COc1cc(OC)c2c(-c3cccc(-c4sccc4C(C)=O)c3)cc(=O)oc2c1,-8.4,2.5,/,/,2.82µM*
CC1=NCCN1S(=O)(=O)c1ccccc1[N+](=O)[O-],-93.1*,/,14.8%,-4.6%,-9.5%
CCCn1c2ccccc2c2nnc(SCc3[nH]c(=O)[nH]c3C(=O)CCCCC(=O)OCC)nc21,-19.5,-11.2,?,-16.2%,-2.5%
COc1cccc(/C=N/Nc2ccc([N+](=O)[O-])cn2)c1O,725.4,171.3,?,-6.3%,-14.1%
O=C(O)c1ccc(N/N=C/c2cc3cc4c(cc3nc2Cl)OCCO4)cc1,7.0,-11.6,?,4.2%,0.891µM*
Cc1nccn1CC(=O)c1ccccc1,1.5,-1.8,/,/,/
COc1ccc(C(=O)/C=C/c2ccccc2)c(O)c1,1.0,-6.5,-3.1%,-3.0%,?
N/C(=N\OC(=O)/C=C/c1ccccc1)c1ccccn1,-4.3,-7.6,25.6%,-0.1%,-5.7%
COc1ccc(N2C(=O)CC(N(CCc3ccccc3)C(=O)c3ccccc3)C2=O)cc1 (stereo not given),0.9,-69.6*,-5.8%,10.3%,2.1%
O=C1c2oc3ccccc3c(=O)c2C(c2ccc(Br)cc2)N1c1ccccn1 (stereo not given),/,/,/,0.0%,/
O=S(=O)(c1ccccc1)N1CCC(Oc2ccc(-n3cnnn3)cc2)CC1,-10.2,3.5,-11.4%,35.5µM*,-2.0%
O=C(Cn1cnc([N+](=O)[O-])n1)N/N=C/c1ccccc1O,-92.4*,-94.7*,?,-6.6%,-5.8%
Nc1nnc(-c2cccc(Cl)c2Cl)c(N)n1,1.5,2.4,-17.1%,20.6µM*!,-9.0%
O=C(c1ccc(Cl)cc1)C(CN1CCCC1)c1ccccc1 (stereo not given),1.6,/,-6.5%,-12.8%,5.01µM*
Cn1c(NN)nc2sc3c(c2c1=O)CC(C)(C)OC3,?,-76.6*,?,-1.6%,-7.8%
Cc1nnnn1/C(=C\c1ccccc1)C(=O)OCC(=O)NC(C)(C)C,1.1,8.1,-13.0%,-16.8%,-8.6%
O=C(O)C1Nc2c(C(=O)N3CCOCC3)cccc2C2C=CCC12 (stereo not given),-73.8*,-29.3,?,-2.1%,15.2%
COc1cc2cc(C(=O)N3CCOCC3)cc(-c3ccc(C)cc3)c2cc1OC,-2.4,-15.7,5.3%,?,4.47µM*
CN(C1=C(NC(=O)c2ccc(Cl)cc2)C(=O)c2ccccc2C1=O)c1ccccc1,-85.9*,-88.3*,?,3.1%,-9.3%
COc1ccc(-n2c(SCC(=O)Nc3ncc(Cl)cc3Cl)nc3ccccc32)cc1,/,/,3.6%,2.8%,/
O=C(c1ccccc1)c1nn(-c2ccc(Cl)cc2)c(=O)cc1C(F)(F)F,-15.4,?,?,5.1%,-16.2%
Oc1c(C(c2cccs2)N2CCN(c3ccccc3)CC2)ccc2cccnc12 (stereo not given),/,/,7.1%,0.8%,/
CCCC(=O)NC(=S)Nc1ccc(S(=O)(=O)Nc2ccc(OCC)cc2)cc1,3.9,15.3,-5.6%,15.8µM*,-4.7%
COc1ccc(-c2coc3c(C)c4oc(=O)c(CCC(=O)O)c(C)c4cc23)cc1,-77.2*,-71.7*,-2.3%,?,1.2%
O=C(C[C@H]1C[C@@H]2c3cc(NC(=O)c4ccc5c(c4)OCO5)ccc3O[C@@H]2[C@H](CO)O1)NCc1cc(F)ccc1F,-69.6*,-67.3*,/,/,/
SMILES,Six1-Eya2 blk,CtBP-E1A blk,MBNL1-CUG inh,Mito fusion yeast,uPA generation
O=C1CC(c2ccccc2)n2nc(NC(=O)c3ccccc3)nc2N1 (stereo not given),-1.4,1.8,0.2%,1.7%,3.7%
O=C(CCN1C(=O)/C(=C/c2ccco2)SC1=S)Nc1ccc(O)cc1C(=O)O,-67.7*,0.0,?,1.1%,1.9%
Cc1ccc2nc3ccc(N4CCCC4)nn3c(=O)c2c1,-8.1,-8.4,?,6.1%,-2.1%
CC(=O)Nc1ccc(C(=O)OCc2ccc(F)cc2)cc1,-1.3,0.5,-3.9%,?,3.7%
C=C1CCC2C(C)(C)[C@@H](O)CC[C@@]2(C)[C@@H]1COc1ccc2ccc(=O)oc2c1 (stereo not given in full),1.4,/,-6.0%,-4.8%,?
COc1ccc(C(=O)Nn2c(SCC(=O)N3CCC(C)CC3)nc3ccccc3c2=O)cc1,?,-71.3*,6.2%,1.0%,/
